# Several values for one entry are separate records, joined by “and”; a condition that tells them apart may be missing. Equal values may be shown once. More than one record can exist for a structure, and the calls need not agree. Activity calls are given as the source filed them. Unless noted, no rule for the calls is given here.
# What was measured:
# [1] = test system: Wnt5a (protein binding on small-molecule microarray); test: Wnt5a binders on small-molecule microarray, primary screen, biophysical, 635/667 nm fluorescence (AID 1142); conditions: 635 nm fluorescence, higher = more signal;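 also: fluorescence read at 667 nm with signal to noise per printed feature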
# [2] = cell viability in Huh7 cells, primary screen, cytotoxicity control for HCV replication inhibitor project, CellTiter-Glo luminescence, basal, 48 h (AID 1143); conditions: Huh7 HCV replicon, higher = more signal, called active from +8 up or from −8 down;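 also: Huh7 hepatoma cells carrying a hepatitis C replication reporter with no stimulus; test concentration not given here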
# [3] = P. aeruginosa biofilm formation inhibitors, primary screen, PAO1 strain, BacTiter-Glo luminescence, LB-PBS (AID 1144); conditions: 12 h, higher = more signal
# [4] = CREB reporter modulators without forskolin, primary screen, cell-based, PC12, CRE-LacZ reporter, unstimulated (AID 1145); conditions: no forskolin, luminescence, 4.5 h, higher = more signal, called active from +8 up or from −8 down
# [5] = CREB reporter modulators under forskolin, primary screen, cell-based, PC12, CRE-LacZ reporter, forskolin-stimulated (AID 1146); conditions: luminescence, 4.5 h, higher = more signal, called active from +8 up or from −8 down;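 also: PC12 cells with 6xCRE LacZ reporter stimulated by forskolin 10 µM; beta-galactosidase reporter signal reflecting CREB driven transcription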
# [6] = target: Streptavidin (Streptomyces avidinii) (UniProt P22629); test: streptavidin binders on small-molecule microarray, primary screen, artefact control for SMM compound annotation, biophysical, 635/667 nm fluorescence (AID 1147); conditions: streptavidin binding, higher = more signal;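 also: signal reflects streptavidin binding to arrayed compounds as a control protein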
# [7] = small-molecule binders of probe aInhba, primary screen, biochemical, small-molecule microarray, 635/667 nm fluorescence (AID 1148); conditions: higher = more signal;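 also: score merges 667nm spot fluorescence with signal-to-noise for antibody binding to printed compounds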
# [8] = target: Torsin-1A (Homo sapiens) (UniProt O14656); test: torsin A binders from cell lysate, primary screen, small-molecule microarray, wild-type, 635/667 nm (AID 1149); conditions: COS7 hTOR1A-WT lysate, 635 nm fluorescence, higher = more signal
# [9] = target: Torsin-1A (Homo sapiens) (UniProt O14656); test: small-molecule binders of mutant TOR1A in lysate, primary screen, cell lysate, small-molecule microarray, COS7 lysate, 635/667 nm fluorescence (AID 1150); conditions: COS7 hTOR1A mutant lysate, 635 nm fluorescence, higher = more signal;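 also: score pools 667 nm emission and signal to noise measuring lysate protein binding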
# [10] = test system: Sonic hedgehog protein (Shh); test: small-molecule binders of Shh protein, primary screen, biochemical, small-molecule microarray, 635/667 nm fluorescence (AID 1151); conditions: small-molecule microarray binding, 635 nm fluorescence; higher = more signal;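 also: Shh protein binding to compounds spotted on small-molecule microarray slides; score combines spot fluorescence intensity with signal-to-noise across triplicate slides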
# [11] = E. coli DRC41 culture turbidity changes, primary screen, E. coli filamentation inducer project, strain DRC41, OD650, 48 h (AID 1152);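 also: E. coli MC1000 strain DRC41 lacking acrAB efflux pump and sulA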; conditions: E. coli DRC41 (acrAB sulA), higher = more signal, called active from +8 up or from −8 down
# [12] = small-molecule binders of probe aLefty1, primary screen, biochemical, small-molecule microarray, 635/667 nm fluorescence (AID 1153); conditions: higher = more signal;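 also: score merges spot fluorescence with signal-to-noise ratio from the scanned slide images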
# [13] = PSAC antagonists in infected red cells, primary screen, cell-based, P. falciparum Indochina, OD700, 1 h (AID 1154); conditions: P. falciparum Indochina infected RBC osmotic lysis, higher = more signal, called active from +8 up or from −8 down
# [14] = PSAC antagonists in infected red cells, primary screen, cell-based, P. falciparum Indochina, OD700, 2 h (AID 1155);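 also: lysis reports solute entry through the parasite surface anion channel PSAC; channel blockers reduce lysis of infected cells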; conditions: P. falciparum Indochina infected erythrocytes, osmotic lysis OD700; higher = more signal, called active from +8 up or from −8 down
# [15] = osmotic lysis modulators in infected erythrocytes, primary screen, PSAC antagonist project, cell-based, P. falciparum Indochina, OD700, 3 h (AID 1156); conditions: higher = more signal, called active from +8 up or from −8 down
# [16] = PSAC antagonists in infected red cells, primary screen, cell-based, P. falciparum Indochina, OD700, 18 h (AID 1157); conditions: P. falciparum Indochina infected erythrocytes, osmotic lysis OD700, 18 h; higher = more signal, called active from +8 up or from −8 down
# [17] = modulators of S6 phosphorylation in cells, primary screen, cell-based, A549, cytoblot, luminescence, serum-stimulated (AID 1158); conditions: A549 phospho-S6 cytoblot, 5 h, higher = more signal;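 also: serum-stimulated A549 lung adenocarcinoma cells; signal is phosphorylated S6 detected by cytoblot immunostaining with HRP secondary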
# [18] = target: NADPH oxidase 2 (Homo sapiens) (UniProt P04839); test: NOX2-dependent H2O2 signal modulators, primary screen, NOX inhibitor project, cell-based, HEK293-NOX2, PMA-stimulated, Amplex Red fluorescence (AID 1159); conditions: 45 min, higher = more signal, called active from +8 up or from −8 down; also: test concentration not given here
# [19] = target: NADPH oxidase 4 (Homo sapiens) (UniProt Q9NPH5); test: NOX4-dependent H2O2 signal modulators, primary screen, NOX inhibitor project, cell-based, HEK293-NOX4, tetracycline-induced, Amplex Red fluorescence (AID 1160); conditions: 45 min, higher = more signal, called active from +8 up or from −8 down
# [20] = target: NADPH oxidase 5 (Homo sapiens) (UniProt Q96PH1); test: NOX5-dependent H2O2 signal modulators, primary screen, NOX inhibitor project, cell-based, HEK293-NOX5, Amplex Red fluorescence (AID 1161); conditions: HEK293-NOX5, ionomycin, 45 min, higher = more signal
# Sequence of NADPH oxidase 5 (Homo sapiens) (Q96PH1 whole entry, looked up): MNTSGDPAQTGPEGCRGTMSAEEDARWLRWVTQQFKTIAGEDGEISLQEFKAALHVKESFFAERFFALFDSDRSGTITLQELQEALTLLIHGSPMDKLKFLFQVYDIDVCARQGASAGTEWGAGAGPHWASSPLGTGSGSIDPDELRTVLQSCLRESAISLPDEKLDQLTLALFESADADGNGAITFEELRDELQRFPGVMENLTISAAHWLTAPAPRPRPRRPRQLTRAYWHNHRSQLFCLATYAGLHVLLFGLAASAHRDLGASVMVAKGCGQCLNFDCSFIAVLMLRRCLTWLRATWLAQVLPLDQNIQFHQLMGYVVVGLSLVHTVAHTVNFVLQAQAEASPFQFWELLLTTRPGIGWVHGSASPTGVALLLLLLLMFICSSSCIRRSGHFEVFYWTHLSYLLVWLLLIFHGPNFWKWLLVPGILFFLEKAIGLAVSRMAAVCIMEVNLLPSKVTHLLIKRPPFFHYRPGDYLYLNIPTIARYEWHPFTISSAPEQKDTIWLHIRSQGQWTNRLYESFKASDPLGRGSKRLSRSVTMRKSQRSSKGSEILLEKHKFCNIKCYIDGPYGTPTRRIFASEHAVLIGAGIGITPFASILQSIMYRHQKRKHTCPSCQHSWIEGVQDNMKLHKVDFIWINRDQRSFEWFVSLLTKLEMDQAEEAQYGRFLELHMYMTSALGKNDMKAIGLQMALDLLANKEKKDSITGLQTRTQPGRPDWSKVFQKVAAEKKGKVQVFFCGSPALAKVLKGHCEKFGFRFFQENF
# Sequence of Torsin-1A (Homo sapiens) (O14656 whole entry, looked up): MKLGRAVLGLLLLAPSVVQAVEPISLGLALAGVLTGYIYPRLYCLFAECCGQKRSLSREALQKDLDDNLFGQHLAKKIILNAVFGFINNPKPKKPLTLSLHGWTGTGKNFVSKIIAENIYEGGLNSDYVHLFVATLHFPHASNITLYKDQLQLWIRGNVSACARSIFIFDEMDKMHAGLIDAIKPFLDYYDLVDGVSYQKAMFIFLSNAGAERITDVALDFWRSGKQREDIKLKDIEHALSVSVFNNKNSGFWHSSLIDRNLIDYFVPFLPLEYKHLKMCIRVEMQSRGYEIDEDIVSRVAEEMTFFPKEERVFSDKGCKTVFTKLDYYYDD
# Sequence of NADPH oxidase 2 (Homo sapiens) (P04839 whole entry, looked up): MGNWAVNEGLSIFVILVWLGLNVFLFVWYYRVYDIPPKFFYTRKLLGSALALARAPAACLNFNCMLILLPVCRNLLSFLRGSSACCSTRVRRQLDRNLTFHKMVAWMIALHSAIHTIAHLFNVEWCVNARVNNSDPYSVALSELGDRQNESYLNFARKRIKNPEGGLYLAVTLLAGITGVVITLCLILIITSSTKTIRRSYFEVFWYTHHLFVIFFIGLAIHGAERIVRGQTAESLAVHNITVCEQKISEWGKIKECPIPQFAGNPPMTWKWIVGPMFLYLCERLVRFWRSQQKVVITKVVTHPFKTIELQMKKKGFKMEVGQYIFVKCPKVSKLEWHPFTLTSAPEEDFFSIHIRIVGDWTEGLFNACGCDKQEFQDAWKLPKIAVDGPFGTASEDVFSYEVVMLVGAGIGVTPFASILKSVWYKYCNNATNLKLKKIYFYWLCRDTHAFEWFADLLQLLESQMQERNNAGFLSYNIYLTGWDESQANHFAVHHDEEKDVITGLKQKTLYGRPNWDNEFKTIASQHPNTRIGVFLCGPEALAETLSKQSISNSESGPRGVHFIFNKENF
# Sequence of NADPH oxidase 4 (Homo sapiens) (Q9NPH5 whole entry, looked up): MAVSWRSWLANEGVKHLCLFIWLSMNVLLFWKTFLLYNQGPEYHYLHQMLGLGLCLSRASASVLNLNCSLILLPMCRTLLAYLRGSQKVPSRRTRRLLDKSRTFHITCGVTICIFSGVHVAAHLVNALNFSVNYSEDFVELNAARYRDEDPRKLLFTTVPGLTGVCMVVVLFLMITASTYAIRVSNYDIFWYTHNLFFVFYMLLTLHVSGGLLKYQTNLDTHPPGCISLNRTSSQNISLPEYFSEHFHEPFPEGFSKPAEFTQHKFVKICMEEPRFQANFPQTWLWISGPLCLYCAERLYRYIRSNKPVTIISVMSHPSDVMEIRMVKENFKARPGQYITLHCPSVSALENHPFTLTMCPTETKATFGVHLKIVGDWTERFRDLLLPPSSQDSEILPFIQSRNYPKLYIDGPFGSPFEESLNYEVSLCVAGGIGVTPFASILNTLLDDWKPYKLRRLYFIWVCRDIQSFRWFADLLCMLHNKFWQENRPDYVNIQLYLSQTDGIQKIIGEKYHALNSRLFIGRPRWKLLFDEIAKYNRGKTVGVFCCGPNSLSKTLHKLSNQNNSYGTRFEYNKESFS
# Sequence of Streptavidin (Streptomyces avidinii) (P22629 whole entry, looked up): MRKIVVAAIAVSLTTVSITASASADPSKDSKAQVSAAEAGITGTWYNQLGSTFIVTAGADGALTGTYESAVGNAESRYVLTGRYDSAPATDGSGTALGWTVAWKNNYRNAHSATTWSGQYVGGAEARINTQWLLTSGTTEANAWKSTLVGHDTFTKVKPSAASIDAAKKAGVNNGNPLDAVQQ
SMILES,composite z-score [1],z-score [2],z-score [3],z-score [4],z-score [5],composite z-score [6],composite z-score [7],composite z-score [8],composite z-score [9],composite z-score [10],z-score [11],composite z-score [12],z-score [13],z-score [14],z-score [15],z-score [16],z-score [17],z-score [18],z-score [19],z-score [20]
C=CCN(CCCC)C(=O)C(c1cccs1)N(C(=O)/C=C\C(=O)O)c1c(Cl)cccc1CO (stereo not given),-1.57 and -1.27,0.665 (inactive) and 0.504 (inactive),-0.428 (inactive) and 0.0609 (inactive),-0.761 (inactive) and 0.329 (inactive),0.325 (inactive) and -0.167 (inactive),-1.55 and -0.309,-0.38 and -0.186,-4.75 and -2.7,-3.62 and -2.89,-1.48 and -1.63,0.518 (inactive) and 0.0558 (inactive),-0.148 and -0.0099,0.111 (inactive) and 0.897 (inactive),-0.0165 (inactive) and -0.14 (inactive),-0.38 (inactive) and 0.0904 (inactive),0.113 (inactive) and 0.283 (inactive),1.21 and 0.596,0.148 (inactive) and 0.256 (inactive),-0.319 (inactive) and -0.507 (inactive),0.16 and 0.227
COC(=O)C1=C(C)N(Cc2ccccc2)[C@]23O[C@](C(=O)OC)(C(=O)N2[C@@H]1c1ccccc1)[C@H]1CCCC(=O)[C@H]13,0.04 and -0.0686,-3.29 (inactive) and -2.24 (inactive),-0.375 (inactive) and -1.01 (inactive),0.563 (inactive) and 2.64 (inactive),-0.771 (inactive) and -0.693 (inactive),0.3,0.114 and -0.018,0.165 and 0.434,0.815 and 0.262,0.396 and 0.436,0.0211 (inactive) and -0.587 (inactive),-0.0559 and 0.101,1.12 (inactive) and 0.466 (inactive),0.314 (inactive) and 0.0982 (inactive),0.0988 (inactive) and 0.882 (inactive),0.0037 (inactive) and -1.37 (inactive),-0.0731 and 2.28,-2.97 (inactive) and -0.233 (inactive),0.743 (inactive) and 0.178 (inactive),0.244 and -0.624
CCOC(=O)C[C@H]1[C@H](OC(=O)c2ccccc2-c2ccccc2)[C@@H](NC(=O)Cc2ccc(OC)cc2)c2cc(OCCCO)ccc2N1C(=O)c1ccc2ccccc2n1,0.0561 and 0.261,-0.319 (inactive) and 0.66 (inactive),-0.568 (inactive),7.64 (inactive) and -1.13 (inactive),-0.809 (inactive) and -0.751 (inactive),0.241 and 0.27,0.0543 and 0.168,0.0122 and -0.0425,0.19 and 0.686,0.207 and 0.3,2.19 (inactive) and 1.32 (inactive),-0.012 and -0.0186,3.8 (inactive) and 1.18 (inactive),0.674 (inactive) and 0.879 (inactive),0.366 (inactive) and -0.295 (inactive),0.329 (inactive) and 0.627 (inactive),0.661 and 0.0515,-0.488 (inactive) and 1.54 (inactive),0.946 (inactive) and 0.859 (inactive),0.365 and 0.0653
O=C1C[C@]2(c3ccc([N+](=O)[O-])cc3)C(=O)N(Cc3ccccc3)c3cc(CO)ccc3[C@H]2N1C1CCCCC1,0.0771 and 0.551,0.282 (inactive) and -5.67 (inactive),-0.19 (inactive) and -0.334 (inactive),-0.348 (inactive) and -0.152 (inactive),1.03 (inactive) and -0.885 (inactive),-0.286 and -0.157,-0.249 and 0.163,0.251 and 0.0218,0.22 and -0.0773,0.837 and 1.22,0.128 (inactive) and 0.873 (inactive),-0.221 and -0.0626,0.164 (inactive) and 11.5 (active),-0.198 (inactive) and 1.01 (inactive),-0.57 (inactive) and 4.35 (inactive),-0.434 (inactive) and -0.166 (inactive),0.483 and 2.97,0.139 (inactive) and 1.55 (inactive),0.644 (inactive) and -1.56 (inactive),-0.416 and -0.385
Cc1ccc(S(=O)(=O)N[C@H]2COC(=O)[C@@H](Cc3ccccc3)NC(=O)[C@@H](C)COC(=O)CC=C[C@@H]2C)cc1,0.089 and 0.0949,0.0143 (inactive) and -1.15 (inactive),-0.166 (inactive) and -1.8 (inactive),-0.746 (inactive) and 0.834 (inactive),-0.899 (inactive) and -0.0204 (inactive),-0.236 and -0.154,-0.234 and -0.158,0.143 and 0.354,0.254 and 0.289,1.07 and 1.29,-0.193 (inactive) and 0.569 (inactive),-0.232 and -0.0645,0.649 (inactive) and 1.51 (inactive),0.237 (inactive) and 0.491 (inactive),0.377 (inactive) and 1.9 (inactive),0.252 (inactive) and 0.148 (inactive),0.0356 and 0.201,-0.34 (inactive) and 0.252 (inactive),-0.302 (inactive) and -0.127 (inactive),0.189 and 0.00698
CON(C)C(=O)c1nnc2c3ccccc3n(S(=O)(=O)c3ccc(C)cc3)c2n1,0.26 and 0.335,0.24 (inactive) and 0.0218 (inactive),1.36 (inactive) and 0.0837 (inactive),1.37 (inactive) and 1.28 (inactive),-0.0387 (inactive) and -0.484 (inactive),1.31 and 1.67,0.0543 and -0.0018,0.201 and 1.19,0.492 and 1.11,0.642 and 1.22,-0.162 (inactive) and 0.162 (inactive),-0.262 and -0.368,1.21 (inactive) and 2.08 (inactive),0.0579 (inactive) and 0.454 (inactive),-0.212 (inactive) and 0.184 (inactive),-0.096 (inactive) and 0.149 (inactive),-0.375 and 0.313,0.442 (inactive) and -1.24 (inactive),0.882 (inactive) and 0.0607 (inactive),0.436 and 0.278

# From PubChem BioAssay
